# Measured values published in PubChem BioAssay.
# For part of these data: Results with a measured potency or affinity are listed apart. Calls of active or inactive are those of the source.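 The calls were made as follows, unless noted: active = primary screen active and over 50% activation in each of two duplicate runs; inactive = the rest.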
# Key:
# [1] = test system: TRPC4 beta (transient receptor potential cation channel C4), mouse; test: TRPC4 cation channel opening, retest – cell-based, Fluo4 calcium, HEK293 TRPC4beta/mu-opioid, duplicates, 10 µM, confirmation (AID 2426;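 active = fluorescence ratio normalized to control raised more than 50% in primary screen plus both repeat runs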;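 as to activation: percent rise of integrated ratio over buffer wells lacking compound which define 0%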); conditions: Fluo4 calcium fluorescence, at 10 µM; hits give high values
# [2] = test system: transient receptor potential cation channel C4 beta (TRPC4), mouse; test: TRPC4 cation channel opening, second retest – cell-based, second round, Fluo4, HEK293 TRPC4beta/mu-opioid, 1 µM, confirmation (AID 2461); conditions: Fluo4 calcium fluorescence, at 1 µM; hits give high values
# [3] = test system: TRPC4 (transient receptor potential cation channel C4 beta), mouse; test: potentiation of DAMGO EC20 TRPC4 response – cell-based, second round, Fluo-4, HEK293 TRPC4beta/mu-opioid, 1 µM, confirmation (AID 2554;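 active = primary screen hit whose fluorescence ratio, in both repeats, exceeds the weak agonist control mean by 3 SD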); conditions: DAMGO EC20, Fluo-4 calcium flux, at 1 µM; hits give high values
# [4] = test system: TRPC4 beta (transient receptor potential cation channel C4), mouse; test: potentiation of DAMGO EC20 TRPC4 response – cell-based, Fluo-4, HEK293 TRPC4beta/mu-opioid, confirmation (AID 2555;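 active = primary screen hit whose calcium fluorescence ratio, in both repeats, exceeds the weak agonist control mean by 3 SD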); conditions: DAMGO EC20, Fluo-4 calcium flux, at 10 µM; hits give high values
# [5] = biological target: Short transient receptor potential channel 4 (Mus musculus) (UniProt Q9QUQ5); test: blockers of DAMGO-evoked TRPC4 calcium flux – cell-based, Fluo4, HEK293 TRPC4beta/mu-opioid, confirmation (AID 2636;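 active = calcium signal cut by more than 3 SD below the full-agonist control yet still positive, in both repeats and the earlier primary screen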); conditions: at 10 µM; hits give high values
# Chain of Short transient receptor potential channel 4 (Mus musculus) (Q9QUQ5 whole entry, looked up): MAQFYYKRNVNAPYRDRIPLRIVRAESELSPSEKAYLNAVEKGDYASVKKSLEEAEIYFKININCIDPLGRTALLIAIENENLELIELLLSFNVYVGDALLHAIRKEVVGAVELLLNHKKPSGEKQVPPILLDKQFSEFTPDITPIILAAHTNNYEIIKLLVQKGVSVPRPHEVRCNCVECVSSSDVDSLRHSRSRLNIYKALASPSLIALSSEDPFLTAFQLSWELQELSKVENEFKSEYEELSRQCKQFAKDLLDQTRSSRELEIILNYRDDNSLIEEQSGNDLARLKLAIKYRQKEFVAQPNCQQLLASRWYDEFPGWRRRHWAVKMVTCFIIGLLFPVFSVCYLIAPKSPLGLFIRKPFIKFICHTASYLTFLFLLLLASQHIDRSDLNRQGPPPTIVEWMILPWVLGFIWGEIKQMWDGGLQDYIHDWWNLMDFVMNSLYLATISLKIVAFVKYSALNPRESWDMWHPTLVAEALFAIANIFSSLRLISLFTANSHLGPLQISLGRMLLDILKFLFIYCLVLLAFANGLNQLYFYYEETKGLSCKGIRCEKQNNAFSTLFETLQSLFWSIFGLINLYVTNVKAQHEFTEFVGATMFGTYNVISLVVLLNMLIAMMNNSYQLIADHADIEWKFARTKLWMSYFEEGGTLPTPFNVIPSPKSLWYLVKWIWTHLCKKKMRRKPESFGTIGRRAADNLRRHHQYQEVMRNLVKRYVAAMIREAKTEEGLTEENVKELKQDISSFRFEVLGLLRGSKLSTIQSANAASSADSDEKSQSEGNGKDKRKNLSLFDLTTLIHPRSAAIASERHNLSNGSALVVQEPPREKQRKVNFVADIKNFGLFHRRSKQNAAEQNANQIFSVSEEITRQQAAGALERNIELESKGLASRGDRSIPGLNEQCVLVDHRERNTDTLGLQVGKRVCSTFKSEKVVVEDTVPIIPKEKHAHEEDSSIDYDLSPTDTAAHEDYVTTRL
# [6] = biological target: Short transient receptor potential channel 4 (Mus musculus) (UniProt Q9QUQ5); test: blockers of DAMGO-evoked TRPC4 calcium flux – cell-based, second round, Fluo4, HEK293 TRPC4beta/mu-opioid, 1 µM, confirmation (AID 2637;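 active = calcium signal ratio cut to more than 3 SD under the fully stimulated control mean yet still positive, in both repeats and the primary screen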); conditions: at 1 µM; hits give high values
# [7] = biological target: Short transient receptor potential channel 4 (Mus musculus) (UniProt Q9QUQ5); test: calcium entry via TRPC4 opening agents – cell-based, HEK293 TRPC4/mu-opioid, Fluo-4 calcium, dose response (AID 434937;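 active = primary screen activator hit with a dose response curve and TRPC4 channel activation at any tested dose; inactive = no activation, no dose response, or not a primary hit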)
# [8] = biological target: Short transient receptor potential channel 4 (Mus musculus) (UniProt Q9QUQ5); test: potentiation of DAMGO-evoked TRPC4 calcium signal – cell-based, HEK293 TRPC4/mu-opioid, Fluo-4 calcium, EC20 DAMGO, dose response (AID 434941;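 active = earlier screen potentiator hit that boosts the TRPC4 ion channel at some dose, with a dose response; inactive = no potentiation, no dose response, or not a prior hit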;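 also: calcium entry triggered by an EC20 dose of DAMGO at the co-expressed mu-opioid receptor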)
# [9] = biological target: Short transient receptor potential channel 4 (Mus musculus) (UniProt Q9QUQ5); test: block of DAMGO-driven TRPC4 calcium entry – cell-based, HEK293 TRPC4/mu-opioid, Fluo-4 calcium, dose response (AID 434942;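 active = primary screen inhibitor hit that blocks the TRPC4 channel at some tested dose, yielding a dose curve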)
# [10] = biological target: Short transient receptor potential channel 6 (Mus musculus) (UniProt Q61143); test: TRPC6 blockade by TRPC4 inhibitor hits – cell-based, HEK293, membrane potential dye, duplicate, selectivity assay for TRPC4 inhibitor project, confirmation (AID 434948;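 active = active in primary screen and both duplicates, each dropping signal beyond three positive-control SD with fluorescence still positive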); conditions: HEK293 TRPC6, membrane potential dye fluorescence, at 10 µM, stimulated with maximal-effect acetylcholine; hits give high values
# Chain of Short transient receptor potential channel 6 (Mus musculus) (Q61143 whole entry, looked up): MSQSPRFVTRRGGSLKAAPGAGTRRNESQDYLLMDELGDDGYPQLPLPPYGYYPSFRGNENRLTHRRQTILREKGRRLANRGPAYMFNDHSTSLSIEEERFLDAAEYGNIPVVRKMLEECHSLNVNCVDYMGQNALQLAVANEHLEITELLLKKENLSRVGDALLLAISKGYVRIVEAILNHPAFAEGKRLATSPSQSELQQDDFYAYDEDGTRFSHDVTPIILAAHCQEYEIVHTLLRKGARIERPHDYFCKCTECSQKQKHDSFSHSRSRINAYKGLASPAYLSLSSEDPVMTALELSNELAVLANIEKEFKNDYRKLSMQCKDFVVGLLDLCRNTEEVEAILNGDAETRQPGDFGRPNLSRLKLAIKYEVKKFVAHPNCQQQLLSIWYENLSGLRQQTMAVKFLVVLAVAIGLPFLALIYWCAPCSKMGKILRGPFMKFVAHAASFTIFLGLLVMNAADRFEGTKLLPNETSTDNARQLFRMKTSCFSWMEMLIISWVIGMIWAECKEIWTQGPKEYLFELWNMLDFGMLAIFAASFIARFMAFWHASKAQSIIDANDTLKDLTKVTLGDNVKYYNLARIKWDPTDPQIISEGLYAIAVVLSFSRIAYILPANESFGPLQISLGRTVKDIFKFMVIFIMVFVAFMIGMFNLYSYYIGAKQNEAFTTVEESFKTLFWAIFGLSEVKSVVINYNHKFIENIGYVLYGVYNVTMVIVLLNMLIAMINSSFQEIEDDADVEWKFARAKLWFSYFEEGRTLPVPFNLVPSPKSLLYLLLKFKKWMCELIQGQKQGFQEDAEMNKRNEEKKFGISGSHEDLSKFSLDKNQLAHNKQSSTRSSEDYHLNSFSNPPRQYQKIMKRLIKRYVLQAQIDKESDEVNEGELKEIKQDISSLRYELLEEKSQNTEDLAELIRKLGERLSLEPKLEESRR
# [11] = biological target: Short transient receptor potential channel 6 (Mus musculus) (UniProt Q61143); test: TRPC6 opening by TRPC4 activator hits – cell-based, HEK293, membrane potential dye, duplicate, selectivity assay for TRPC4 activator project, confirmation (AID 434950;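 active = membrane potential signal rise above negative control mean plus 3 SD in both duplicates, also active in the earlier TRPC4 screen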;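 as to activation: 0% = buffer only wells and 100% = acetylcholine maximal-effect wells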); conditions: HEK293 TRPC6, membrane potential fluorescence, at 10 µM; activation: hits give high values; outcome: activation
# [12] = biological target: Short transient receptor potential channel 6 (Mus musculus) (UniProt Q61143); test: positive modulators of mouse TRPC6 channel – HEK293 cells, membrane potential dye, duplicate, selectivity assay for TRPC4 potentiator project, confirmation (AID 434952;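 active = compound raising the membrane signal above positive-control mean plus 3 SD in both repeats, and a primary screen hit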); conditions: HEK293 TRPC6, membrane potential dye fluorescence, at 10 µM, maximal acetylcholine added after compound; hits give high values
# [13] = biological target: Short transient receptor potential channel 4 (Mus musculus) (UniProt Q9QUQ5); test: calcium flux activators in TRPC4/5HT1a cells, counter-screen for TRPC4 activator project, cell-based, second counter screen, HEK293 TRPC4/5HT1a, Fluo-4 (AID 434977;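 active = calcium signal rise above buffer-control mean plus 5 SD in both duplicates, and also a hit in the primary screen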;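 as to activation: plate controls were assay buffer for no effect and maximal serotonin response for full effect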); conditions: Fluo-4 calcium flux, at 10 µM; hits give high values
# [14] = serotonin-gated TRPC4 signal block – cell-based, second counter screen, HEK293 TRPC4/5HT1a, Fluo-4, counter-screen for TRPC4 inhibitor project, confirmation (AID 434978;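 active = primary screen active whose calcium signal fell more than 3 SD beyond the full-serotonin control mean in both duplicate plates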;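 as to outcome: serotonin given first at submaximal then at maximal dose after compound preincubation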); conditions: Fluo-4 calcium flux, at 10 µM, serotonin added to trigger calcium flux; hits give high values
# [15] = test system: TRPC4 (mouse), co-expressed with 5HT1a in HEK293; test: enhancement of serotonin-evoked TRPC4 response – cell-based, second counter screen, HEK293 TRPC4/5HT1a, Fluo-4, counter-screen for TRPC4 potentiator project, confirmation (AID 434979;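 active = signal rise over 3 SD above mean of control wells given weak agonist, in both repeats and first screen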); conditions: Fluo-4 calcium flux, at 10 µM, serotonin added at its EC20 dose; hits give high values
# [16] = nonspecific calcium rise without TRPC4 – cell-based, HEK293 mu-opioid receptor line, counter-screen for TRPC4 activator project, confirmation (AID 449723;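 active = hit in primary screen, with calcium signal over 5 SD above buffer well mean in both duplicates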;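 also: counter screen cells carry the mu-opioid receptor alone and lack TRPC4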); conditions: HEK293 mu-opioid cells, Fluo-4 calcium fluorescence, at 10 µM; hits give high values
# [17] = nonspecific potentiation of DAMGO calcium response – cell-based, HEK293 mu-opioid receptor line, counter-screen for TRPC4 allosteric potentiator project, confirmation (AID 449724;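 active = calcium signal rise more than 3 SD above the low-dose agonist control mean, in both duplicate plates and the primary screen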); conditions: HEK293 mu-opioid receptor cells, Fluo-4 calcium flux, at 10 µM, compound added before EC20 DAMGO stimulus; hits give high values
structure (smiles),measurement,setting,value
Cc1cc(S(=O)(=O)NC2CCN(Cc3ccccc3)CC2)c(C)cc1Cl,outcome,[1],inactive
same,outcome,[2],inactive
same,outcome,[3],inactive
same,outcome,[4],inactive
same,outcome,[5],inactive
same,outcome,[6],inactive
same,outcome,[7],inactive
same,outcome,[8],inactive
same,outcome,[9],inactive
same,outcome,[10],inactive
same,outcome,[11],inactive
same,outcome,[12],inactive
same,outcome,[13],inactive
same,outcome,[14],inactive
same,potentiation,[15],23.1% (active)
same,outcome,[16],inactive
same,outcome,[17],inactive
CCn1c(CN2CCN(C(c3ccccc3)c3ccccc3)CC2)nc2c1c(=O)n(C)c(=O)n2C,outcome,[1],inactive
same,outcome,[2],inactive
same,outcome,[3],inactive
same,outcome,[4],inactive
same,outcome,[5],inactive
same,outcome,[6],inactive
same,outcome,[7],inactive
same,outcome,[8],inactive
same,outcome,[9],inactive
same,outcome,[10],inactive
same,outcome,[11],inactive
same,outcome,[12],inactive
same,outcome,[13],inactive
same,outcome,[14],inactive
same,potentiation,[15],18.4% (active)
same,outcome,[16],inactive
same,outcome,[17],inactive
COc1ccc(Cl)c2sc(N(CCN(C)C)C(=O)c3ccc4c(c3)OCCO4)nc12,outcome,[1],inactive
same,outcome,[2],inactive
same,potentiation,[3],9% (active)
same,potentiation,[4],26% (active)
same,outcome,[5],inactive
same,outcome,[6],inactive
same,outcome,[7],inactive
same,outcome,[8],inactive
same,outcome,[9],inactive
same,outcome,[10],inactive
same,outcome,[11],inactive
same,outcome,[12],inactive
same,outcome,[13],inactive
same,outcome,[14],inactive
same,outcome,[15],inactive
same,outcome,[16],inactive
same,outcome,[17],inactive
CN1CCN(NC(=O)c2cccc(Br)c2)CC1,outcome,[1],inactive
same,outcome,[2],inactive
same,potentiation,[3],8% (active)
same,potentiation,[4],18% (active)
same,outcome,[5],inactive
same,outcome,[6],inactive
same,outcome,[7],inactive
same,outcome,[8],inactive
same,outcome,[9],inactive
same,outcome,[10],inactive
same,outcome,[11],inactive
same,outcome,[12],inactive
same,outcome,[13],inactive
same,outcome,[14],inactive
same,potentiation,[15],21.8% (active)
same,outcome,[16],inactive
same,outcome,[17],inactive
CC(C(=O)c1ccc(Br)cc1)[n+]1cccc(NC(=O)c2ccccc2)c1 (stereo not given),outcome,[1],inactive
same,outcome,[2],inactive
same,outcome,[3],inactive
same,outcome,[4],inactive
same,outcome,[5],inactive
same,outcome,[6],inactive
same,outcome,[7],inactive
same,outcome,[8],inactive
same,outcome,[9],inactive
same,outcome,[10],inactive
same,outcome,[11],inactive
same,outcome,[12],inactive
same,outcome,[13],inactive
same,outcome,[14],inactive
same,outcome,[15],inactive
same,outcome,[16],inactive
same,outcome,[17],inactive
CC(C)(C)c1ccccc1OCCCCCn1ccnc1,outcome,[1],inactive
same,outcome,[2],inactive
same,outcome,[3],inactive
same,outcome,[4],inactive
same,outcome,[5],inactive
same,outcome,[6],inactive
same,outcome,[7],inactive
same,outcome,[8],inactive
same,outcome,[9],inactive
same,outcome,[10],inactive
same,outcome,[11],inactive
same,outcome,[12],inactive
same,outcome,[13],inactive
same,outcome,[14],inactive
same,outcome,[15],inactive
same,outcome,[16],inactive
same,outcome,[17],inactive
CCCCc1nc(N2CCOCC2)c(C#N)c2c1CCCC2,outcome,[1],inactive
same,outcome,[2],inactive
same,outcome,[3],inactive
same,outcome,[4],inactive
same,outcome,[5],inactive
same,outcome,[6],inactive
same,outcome,[7],inactive
same,outcome,[8],inactive
same,outcome,[9],inactive
same,outcome,[10],inactive
same,outcome,[11],inactive
same,outcome,[12],inactive
same,outcome,[13],inactive
same,inhibition,[14],36.5% (active)
same,outcome,[15],inactive
same,outcome,[16],inactive
same,outcome,[17],inactive
Cc1ccc(Nc2nc3ccccc3[nH]2)nc1,outcome,[1],inactive
same,outcome,[2],inactive
same,outcome,[3],inactive
same,outcome,[4],inactive
same,outcome,[5],inactive
same,outcome,[6],inactive
same,outcome,[7],inactive
same,outcome,[8],inactive
same,outcome,[9],inactive
same,outcome,[10],inactive
same,outcome,[11],inactive
same,outcome,[12],inactive
same,outcome,[13],inactive
same,outcome,[14],inactive
same,outcome,[15],inactive
same,outcome,[16],inactive
same,outcome,[17],inactive
Cc1ccccc1OCCNc1cc(N2CCNCC2)ccc1[N+](=O)[O-],outcome,[1],inactive
same,outcome,[2],inactive
same,outcome,[3],inactive
same,outcome,[4],inactive
same,outcome,[5],inactive
same,outcome,[6],inactive
same,outcome,[7],inactive
same,outcome,[8],inactive
same,outcome,[9],inactive
same,outcome,[10],inactive
same,outcome,[11],inactive
same,outcome,[12],inactive
same,outcome,[13],inactive
same,outcome,[14],inactive
same,outcome,[15],inactive
same,outcome,[16],inactive
same,outcome,[17],inactive
CCSc1nnc([C@H](Cc2c[nH]c3ccccc23)NC(=O)OC(C)(C)C)o1,outcome,[1],inactive
same,outcome,[2],inactive
same,outcome,[3],inactive
same,outcome,[4],inactive
same,outcome,[5],inactive
same,outcome,[6],inactive
same,outcome,[7],inactive
same,outcome,[8],inactive
same,outcome,[9],inactive
same,outcome,[10],inactive
same,outcome,[11],inactive
same,outcome,[12],inactive
same,outcome,[13],inactive
same,outcome,[14],inactive
same,potentiation,[15],13.1% (active)
same,outcome,[16],inactive
same,outcome,[17],inactive
C/C=C(/C)C(=O)O[C@@H]1c2cc(OC)c(OC)c(OC)c2-c2c(cc3c(c2OC)OCO3)C[C@H](C)[C@]1(C)O,outcome,[1],inactive
same,outcome,[2],inactive
same,outcome,[3],inactive
same,outcome,[4],inactive
same,outcome,[5],inactive
same,outcome,[6],inactive
same,outcome,[7],inactive
same,outcome,[8],inactive
same,outcome,[9],inactive
same,outcome,[10],inactive
same,outcome,[11],inactive
same,outcome,[12],inactive
same,outcome,[13],inactive
same,outcome,[14],inactive
same,outcome,[15],inactive
same,outcome,[16],inactive
same,outcome,[17],inactive
C/C=C/Cn1c(SCCCc2ccccc2)nc2c1c(=O)[nH]c(=O)n2C,outcome,[1],inactive
same,outcome,[2],inactive
same,potentiation,[3],12% (active)
same,potentiation,[4],27% (active)
same,outcome,[5],inactive
same,outcome,[6],inactive
same,outcome,[7],inactive
same,outcome,[8],inactive
same,outcome,[9],inactive
same,outcome,[10],inactive
same,outcome,[11],inactive
same,outcome,[12],inactive
same,outcome,[13],inactive
same,outcome,[14],inactive
same,potentiation,[15],88.5% (active)
same,outcome,[16],inactive
same,outcome,[17],inactive
Cc1ccc(C)n1-c1nnc(N2CCC(C(=O)NCCCN3CC(C)CC(C)C3)CC2)s1 (stereo not given),activation,[1],67% (active)
same,outcome,[2],inactive
same,outcome,[3],inactive
same,outcome,[4],inactive
same,outcome,[5],inactive
same,outcome,[6],inactive
same,outcome,[7],inactive
same,outcome,[8],inactive
same,outcome,[9],inactive
same,outcome,[10],inactive
same,outcome,[11],inactive
same,outcome,[12],inactive
same,activation,[13],20.3% (active)
same,outcome,[14],inactive
same,outcome,[15],inactive
same,outcome,[16],inactive
same,outcome,[17],inactive
O=C(C1=C[C@H](c2ccc(C(F)(F)F)cc2)C[C@H](OCCCCO)O1)N1CCN(Cc2ccccc2)CC1,outcome,[1],inactive
same,outcome,[2],inactive
same,outcome,[3],inactive
same,outcome,[4],inactive
same,outcome,[5],inactive
same,outcome,[6],inactive
same,outcome,[7],inactive
same,outcome,[8],inactive
same,outcome,[9],inactive
same,outcome,[10],inactive
same,activation,[11],35% (active)
same,outcome,[12],inactive
same,outcome,[13],inactive
same,outcome,[14],inactive
same,outcome,[15],inactive
same,outcome,[16],inactive
same,outcome,[17],inactive
O=C(COC(=O)c1nc(Cl)ccc1Cl)c1ccccc1Cl,outcome,[1],inactive
same,outcome,[2],inactive
same,outcome,[3],inactive
same,outcome,[4],inactive
same,outcome,[5],inactive
same,outcome,[6],inactive
same,outcome,[7],inactive
same,outcome,[8],inactive
same,outcome,[9],inactive
same,outcome,[10],inactive
same,outcome,[11],inactive
same,outcome,[12],inactive
same,outcome,[13],inactive
same,outcome,[14],inactive
same,outcome,[15],inactive
same,outcome,[16],inactive
same,outcome,[17],inactive
